Compounds with a hit are over-represented: about 1.4% of the library has one in this group of screens.
AID504770: growth inhibitors of E. coli YBA685 in a screen for V. cholerae RctB (chromosome II replication) inhibitors; z-score (no concentration beside the values); AID 504770; 0.27% of 130,000 active; E. coli YBA685 rctB-dependent plasmid, OD600 growth, 3 h; hits give low values; in the data active = z-score below about -2, passing the limit was not always enough
PV pol inh: poliovirus RNA polymerase inhibition | 0.66% of 150,000 active | % elongation, % (compound at 16.7 µg/mL) | poliovirus polymerase elongation, fluorescence polarization; hits give low values | AID 588519 | P03300; in the data active = % elongation below about 90%
MenB inh: blocks the Mycobacterium tuberculosis MenB enzyme; 0.43% of 100,000 active; P9WNP5; MenB enzyme assay, absorbance read-out; inhibition, % (test concentration not listed); in the data active = inhibition above about 21%, passing the limit was not always enough
MbtI inh: inhibitors of Mycobacterium tuberculosis siderophore enzyme MbtI; AID 493033; 0.89% of 100,000 active; inhibition, % (no concentration beside the values); purified MbtI enzyme, fluorescence intensity read-out; P9WFX0; in the data active = inhibition mostly above about 56%, no sharp cut-off; inactive = mostly below about 77%
Target sequence (P9WFX0 whole entry, looked up): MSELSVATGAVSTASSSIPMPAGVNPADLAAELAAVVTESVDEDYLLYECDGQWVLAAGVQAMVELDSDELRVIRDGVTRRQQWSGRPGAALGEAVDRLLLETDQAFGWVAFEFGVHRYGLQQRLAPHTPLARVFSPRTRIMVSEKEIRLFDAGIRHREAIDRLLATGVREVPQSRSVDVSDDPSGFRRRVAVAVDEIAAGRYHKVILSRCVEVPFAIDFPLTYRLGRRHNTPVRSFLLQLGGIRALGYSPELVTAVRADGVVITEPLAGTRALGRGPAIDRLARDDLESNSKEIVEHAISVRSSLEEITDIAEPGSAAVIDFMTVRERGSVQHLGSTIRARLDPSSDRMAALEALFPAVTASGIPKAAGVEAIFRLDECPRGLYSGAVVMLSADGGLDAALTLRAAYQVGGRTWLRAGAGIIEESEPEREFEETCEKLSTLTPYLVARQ
* hit, by the source's call; · = no result given; ! = not active in a repeat.

SMILES	AID504770	PV pol inh	MenB inh	MbtI inh
Cc1cc(=O)oc2cc(OCC(=O)O)ccc12	0.3	105.0	-16.9	106.8
Cc1nn(-c2ccccc2)nc1CNS(C)(=O)=O	-0.65	102.0	-11.4	10.7
O=C(CCSc1ccccc1)c1cccs1	-0.9	100.0	0.7	-0.2
c1ccc(OCCSc2nc3ccccc3[nH]2)cc1	0.25	101.0	-1.0	-1.1
O=C1c2ccccc2-c2n[nH]c3cccc1c23	-0.6	99.0	-13.5	1.8
c1ccc(OCCSC2=NCCN2)cc1	-1.35	101.0	-36.9	89.0*
O=c1[nH]nc2c3c(cccc13)-c1ccccc1-2	1	99.0	57.9*	1.2
O=C(CCNS(=O)(=O)c1ccccc1)N1CCCC1	0.25	102.0	1.5	-7.8
O=C(Nc1ccc(-c2nc3ncccc3o2)cc1)c1ccc(-c2cc3ccccc3oc2=O)cc1	0.25	100.0	-10.2	-8.4
C=CCNC(=O)c1ccccc1OCc1ccccc1	-1.2	101.0	-15.2	-9.7
COC(=O)c1cncc(Br)c1	0.1	·	·	·
O=C(O)Cn1c2ccccc2c2n[nH]c(=S)nc21	1.3	101.0	-22.1	90.1*
COc1cccc(NC(=O)C2CC(=O)n3cnnc3S2)c1 (stereo unspecified)	-0.1	·	·	96.2*
CCO/C=C1\C(=O)N(C)C(=O)c2ccccc21	-0.6	10.0*	·	-9.5
CCN1CSC(=S)N(Cc2ccccc2)C1	-2.85*	101.0	-57.8	0.4
CCc1c(C)sc(NC(=O)C2CC3CCC2C3)c1C(=O)OC (stereo unspecified)	0.85	88.0*	-7.5	·
CC(Sc1ccccn1)C(=O)Nc1ccccc1 (stereo unspecified)	0.35	102.0	-41.6	93.7*
Cc1cccc(NC(=O)Cn2c(CNC(=O)c3ccccc3)nc3ccccc32)c1	1.2	102.0	·	-1.2
Cc1cc(S(=O)(=O)NC23CC4CC(CC(C4)C2)C3)ccc1-n1cnnn1	-0.35	101.0	-39.0	-6.8
C=CCc1cccc(O)c1O	-0.05	101.0	·	88.7*
COc1cc(-c2nnc(COC(=O)c3cccnc3SC)o2)cc(OC)c1OC	-0.6	110.0	-13.6	-14.6
O=S(=O)(Nc1ccc(Cl)cc1)c1ccc2oc(=S)[nH]c2c1	0.75	91.0	-47.5	89.9*
COC(=O)CC1C(=O)NCCN1C(=O)CSc1nc2ccccc2s1 (stereo unspecified)	0.15	95.0	-56.3	97.2*
O=C(Cc1ccc2c(c1)OCCO2)NCc1ccco1	1.45	·	7.2	28.0
NNC(=O)C1CC2CC1CC2C(=O)NN (stereo unspecified)	-1.4	111.0	-4.9	·
SMILES	AID504770	PV pol inh	MenB inh	MbtI inh
CO/N=C(/C(=O)N[C@@H]1C(=O)N2C(C(=O)O)=C(COC(C)=O)CS[C@H]12)c1csc(N)n1	-3.15*	100.0	4.5	-14.9
OC(Cn1cncn1)c1ccc(Br)cc1Br (stereo unspecified)	-0.25	104.0	-4.2	-16.9
Cc1ccc(S(=O)(=O)N[C@@H](Cc2ccccc2)C(=O)CCl)cc1	·	102.0	-13.9	64.3*
CCc1ccc(OC(=O)CSc2nnc(-c3ccc4c(c3)OCO4)o2)cc1	·	102.0	·	·
CCc1ccc(CN2CCC(N3CCCCC3)CC2)cc1	2	95.0	-14.6	·
O=c1oc(Cl)c(Cl)c2ccccc12	·	90.0*!	-9.4	3.6
CC(C)(C)OC(=O)C1CCC(C(=O)Oc2ccc3c4c(c(=O)oc3c2)CCCC4)CN1 (stereo unspecified)	0.1	105.0	-17.9	·
O=S(=O)(NC1CCc2ccccc21)c1ccc(S(=O)(=O)N2CCCC2)cc1 (stereo unspecified)	1.4	102.0	39.3*	-4.8
O=C(COC(=O)c1nc(Cl)ccc1Cl)c1ccc2[nH]c(=O)[nH]c2c1	0.2	38.0*	-8.4	-6.0
O=C1OCC(CO)N1c1ccccc1 (stereo unspecified)	1.4	90.0*	-43.1	·
O=C1CS(=O)(=O)CC(=O)N1c1ccc(Cl)c(Cl)c1	-0.55	·	·	·
O=c1c2c(-c3cccs3)csc2[nH]c(=S)n1-c1ccccc1	1.75	83.0*!	-42.7	99.3*!
NC(=O)CSCc1cc(Cl)c2c(c1)OCCCO2	1.15	102.0	-28.9	-2.8
CCOC(=O)c1ccc(NC(=O)CCc2c(C)nc3c(-c4ccc(F)cc4)c(C)nn3c2C)cc1	·	104.0	·	·
Cc1ccccc1Nc1nc(N)nc(COC(=O)CCCN=C2NS(=O)(=O)c3ccccc32)n1	0.65	86.0*	-1.1	-8.2
CN(C)[C@@H]1C(=O)C(C(N)=O)=C(O)[C@@]2(O)C(=O)C3=C(O)c4c(O)cccc4[C@@](C)(O)[C@H]3C[C@@H]12	-3.2*	99.0	-0.9	2.8
C=C(C)c1ccccc(=O)c1O	-5*	·	·	·
C=CCN(CC=C)C(=O)C[n+]1ccc(C(N)=O)cc1	-4*	103.0	-14.8	-0.4
O=C(NCC(=O)N1CCN(C2CCS(=O)(=O)C2)CC1)c1sc2ccccc2c1Cl (stereo unspecified)	-0.15	99.0	-12.1	-10.6
Cc1ccn(CCC(=O)O)n1	-0.7	100.0	11.6	-12.8
CCN1C(=O)C2CC(C)=C(C)CC2C1=O (stereo unspecified)	-0.8	97.0	-8.8	-2.6
CCC(=O)N1CCc2cc(S(=O)(=O)N(C)CCC#N)ccc21	1.4	·	·	·
O=C(O)c1cc(-c2ccco2)nc2ccc(Br)cc12	2.05	73.0*	-0.1	·
COCCC1C(=O)c2c(n(Cc3ccccc3)c3nc4ccccc4nc23)N=C1C (stereo unspecified)	2.15	99.0	-14.7	45.2
Cc1cc(C)nc(SCC(=O)OCC(=O)c2ccc3[nH]c(=O)[nH]c3c2)n1	-0.6	101.0	1.7	0.0
SMILES	AID504770	PV pol inh	MenB inh	MbtI inh
Cc1cc2nc(N3C(=N)SCC3=O)sc2cc1C	0.35	106.0	-54.5	2.5
CCN1CCCC1CNc1cc(C)c2ccc(C)cc2n1 (stereo unspecified)	-1.2	88.0*	-19.7	4.3
c1cc2c(cc1CNc1ccc(N3CCCC3)cc1)OCO2	-0.7	105.0	-37.1	42.7
COC(=O)c1nn(-c2ccccc2)c(=O)c2c(N)sc(C)c12	-0.7	73.0*	-13.0	75.9*
Cc1ccc(N(CC(=O)Nc2ccc(C)c(Cl)c2)S(=O)(=O)c2cccs2)cc1	·	89.0*	·	·
COc1ccc(CN2CCCC(C(N)=O)C2)cc1 (stereo unspecified)	1.85	101.0	-18.9	-7.4
CCC(C)N1CCN(Cc2cc(OC)c(OC)cc2OC)CC1 (stereo unspecified)	1.6	102.0	36.5*	3.8
O=C(Nc1ccc2nc(C3CC3)n(Cc3ccccc3)c(=O)c2c1)C1CC1	-0.7	101.0	32.5*	9.8
O=C1c2ccccc2C(=O)N1CCSC1=NN2CCS(=O)(=O)N=C2S1	1.7	84.0*	1.2	28.9
CN=C1SC(CC(=O)Nc2ccccc2)C(=O)N1C (stereo unspecified)	0.4	·	-7.9	-7.5
CCOC(=O)c1oc2ccccc2c1COC(=O)c1ccc(S(=O)(=O)N2CCCC2)cc1	-0.7	101.0	-42.9	-9.2

Screens deposited in PubChem BioAssay by ICCB-Longwood Screening Facility, Harvard Medical School.
